Measured values: the supplement of paper PMC6897291
Counter-ions that a name gives are not always drawn.

Test system: RIVA
Assay: growth inhibition by drug alone (1 - RLU/untreated control) (fraction); higher = stronger inhibition
Details: 177Lu-lilotomab satetraxetan 0 ug/ml
Description: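 RIVA (RI-1) ABC-DLBCL cells were pretreated or not for 18 h with 0.5 ug/ml 177Lu-lilotomab satetraxetan (600 MBq/mg), washed and seeded (3000 cells/well) on 384-well plates pre-printed with the Selleck Cambridge Cancer Compound library. Viability was read by RealTime-Glo luminescence on days 3-6 after seeding. Effect = 1 - RLU/mean RLU of the 48 untreated no-drug control wells per plate; Bliss score = (M-E)/(1-Fa).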

Structure (SMILES) | growth inhibition by drug alone (10 nM, time (day): 3) | growth inhibition by drug alone (10 nM, time (day): 4) | growth inhibition by drug alone (10 nM, time (day): 5) | growth inhibition by drug alone (10 nM, time (day): 6) | growth inhibition by drug alone (100 nM, time (day): 3) | growth inhibition by drug alone (100 nM, time (day): 4) | growth inhibition by drug alone (100 nM, time (day): 5) | growth inhibition by drug alone (100 nM, time (day): 6)
C[C@]12CC[C@H](O)CC1=CC[C@@H]1[C@@H]2CC[C@]2(C)C(c3cccnc3)=CC[C@@H]12 [Abiraterone (CB-7598)] | -0.0346 | -0.0301 | -0.224 | -0.618 | -0.373 | -0.274 | -0.381 | -0.72
CC/C(=C(\c1ccccc1)c1ccc(OCCN(C)C)cc1)c1ccccc1 [Tamoxifen Citrate (Nolvadex)] | 0.0612 | 0.0931 | 0.0782 | -0.0872 | 0.551 | 0.381 | 0.352 | 0.322
NC(=O)Nc1cc(-c2cccc(F)c2)sc1C(=O)N[C@H]1CCCNC1 | 0.0596 | 0.0145 | -0.0537 | -0.23 | 0.0812 | 0.0623 | 0.0116 | -0.14
O=C(O)C(Cc1c[nH]c2ccccc12)N1C(=O)c2ccccc2C1=O (stereo not given) | -0.0918 | -0.166 | -0.249 | -0.485 | -0.231 | -0.283 | -0.253 | -0.339
CC(C)n1nc(-c2ccc3oc(N)nc3c2)c2c(N)ncnc21 | 0.258 | 0.176 | 0.117 | -0.0267 | 0.716 | 0.708 | 0.699 | 0.63
